In all, about 33,000 sequences were measured (“e-score”: median about -0.053, highest 2% from about 0.38 on). The entries come from a sample that favours the highest values as a whole.

The text below walks through data of article PMC10668032, “Altered binding affinity of SIX1-Q177R correlates with enhanced WNT5A and WNT pathway effector expression in Wilms tumor”.

The target of the assay is T1, SIX1 homeodomain (reference allele) (human, UniProt Q15475 108-198).
T1 sequence: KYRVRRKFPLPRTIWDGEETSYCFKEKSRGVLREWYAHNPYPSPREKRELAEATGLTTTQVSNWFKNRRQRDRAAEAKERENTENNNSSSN
The experiment in a line: universal protein binding microarray; Universal all-10-mer PBM (8x60K, AMADID 030236), 300 nM GST-tagged protein, Alexa Fluor 488 anti-GST; buffer, salt, pH and temperature not stated (as in Berger); high values mean tight binding. Particulars: protein: ivt; tags: N-terminal GST; dsDNA, one strand shown. A digest of the protocol:
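Homeodomains fused to GST were made by in vitro transcription/translation and measured by anti-GST western blot with a recombinant GST standard curve. At 300 nM final concentration, they were applied in duplicate to universal 'all 10-mer' protein binding microarrays (8×60K format).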
Consider ATCTAATA, for which the binding signal worked out at 0.237 ± 0.0442 E-score.
On to AAACCCAT, for which the binding signal worked out at 0.169 ± 0.00646 E-score.
In the case of CCGGGTAG, the binding signal came out at 0.162 ± 0.0432 E-score.
Regarding TACCTATA, the binding signal is 0.289 ± 0.0262 E-score.
Then AATATCAC, with 0.38 ± 0.0781 E-score; and TATGCGAA, with 0.164 ± 0.0286 E-score; and CCTGGATA, with 0.313 ± 0.0384 E-score.
Then ACTGTATC, with 0.367 ± 0.00948 E-score.
Then GCAGGAGA, with 0.153 ± 0.0104 E-score.
With ACGTGATC, the binding signal amounted to 0.302 ± 0.0538 E-score.
Then ATGATAAT, with 0.168 ± 0.0146 E-score; and GGTATCAA, with 0.486 ± 0.00747 E-score.
Then CTCGGATC, with 0.396 ± 0.0127 E-score; and ACCGATCG, with 0.272 ± 0.0437 E-score; and TCCATCAA, with 0.168 ± 0.0474 E-score.
Turning to CCATATCG, the binding signal came out at 0.4544 ± 0.00281 E-score.
Under ACTACCTA stands 0.157 ± 0.0187 E-score; under TACTATCA, 0.325 ± 0.0557 E-score.
For GGATTATA, the binding signal amounted to 0.362 ± 0.0571 E-score.
TCATCTCA: the binding signal came to 0.298 ± 0.0135 E-score.
Take GTGTTATA: the binding signal came to 0.219 ± 0.0623 E-score.
Consider ATCTCCTG, for which the binding signal is 0.298 ± 0.00608 E-score.
As to CTACCATA, the binding signal stood at 0.167 ± 0.0746 E-score.
As for ATACACAT, the binding signal was 0.289 ± 0.00303 E-score.
ATACCTGG: the binding signal came to 0.27 ± 0.0557 E-score.
As for GACCGATC, the binding signal stood at 0.246 ± 0.028 E-score.
In the case of AGTATTAA, the binding signal came out at 0.233 ± 0.112 E-score.
AGGATAAC: the binding signal amounted to 0.211 ± 0.00987 E-score.
On to ACTGTATA, for which the binding signal was 0.239 ± 0.0136 E-score.
Then CACACCGC, with 0.164 ± 0.108 E-score.
Take AATACGTA: the binding signal was determined as 0.237 ± 0.0731 E-score.
For AGGGTGAT, the binding signal was determined as 0.366 ± 0.00952 E-score.
Regarding CAGTATTA, the binding signal amounted to 0.295 ± 0.0164 E-score.
Then GATCTAGA, with 0.252 ± 0.0586 E-score; and CAATCCAC, with 0.168 ± 0.0919 E-score; and AGACACCT, with 0.287 ± 0.0126 E-score.
Consider GATATCGC, for which the binding signal was found to be 0.468 ± 0.0155 E-score.
With AGTATAAG, the binding signal was found to be 0.161 ± 0.0893 E-score.
AGATAGTC: the binding signal was 0.172 ± 0.0352 E-score.
Then ATATAGTA, with 0.304 ± 0.0257 E-score; and CAGCTATA, with 0.172 ± 0.0266 E-score.
Under ATTATATG stands 0.182 ± 0.0439 E-score; under GATCCGGA, 0.405 ± 0.0443 E-score.
As to ACACGATC, the binding signal was found to be 0.266 ± 0.019 E-score.
Regarding CTATCAAA, the binding signal was 0.258 ± 0.141 E-score.
On to GATCTGGC, for which the binding signal is 0.295 ± 0.0253 E-score.
For AATACCTG, the binding signal is 0.178 ± 0.0145 E-score.
Take CGTATTAC: the binding signal was found to be 0.26 ± 0.0203 E-score.
With AAGATGAT, the binding signal was determined as 0.156 ± 0.09 E-score.
As for GATACAAA, the binding signal was found to be 0.252 ± 0.0232 E-score.
In the case of CTAATACC, the binding signal was 0.285 ± 0.0649 E-score.
On to GTATCGGA, for which the binding signal turned out to be 0.451 ± 0.0142 E-score.
As for CGATCTTA, the binding signal is 0.197 ± 0.0344 E-score.
For AAGCCGAT, the binding signal came to 0.211 ± 0.0118 E-score.
Take CAGGTATC: the binding signal was determined as 0.4642 ± 0.00145 E-score.
In the case of CGATCCGA, the binding signal was determined as 0.396 ± 0.0357 E-score.
Then GAAAGATA, with 0.324 ± 0.096 E-score; and ACACCCTC, with 0.306 ± 0.00827 E-score; and CTTATCCC, with 0.235 ± 0.0469 E-score.
For the sequence ATATCCTG, the binding signal was 0.394 ± 0.0206 E-score.
Consider AAAAGGAT, for which the binding signal was found to be 0.163 ± 0.102 E-score.
Under CGATGATA stands 0.445 ± 0.0281 E-score; under CTATCGTC, 0.163 ± 0.0581 E-score.
Under AGATCATA stands 0.323 ± 0.00987 E-score; under ATCATGCC, 0.244 ± 0.0171 E-score; under GAGATCCC, 0.378 ± 0.0279 E-score.
Turning to GAAGACAC, the binding signal stood at 0.21 ± 0.0292 E-score.
Under GGATATCA stands 0.487 ± 0.00885 E-score.
Consider ATATGGGA, for which the binding signal is 0.319 ± 0.00531 E-score.
For the sequence ATCGTGCA, the binding signal worked out at 0.16 ± 0.0147 E-score.
In the case of GGGTATAA, the binding signal was 0.375 ± 0.0497 E-score.
Under CGGTATAG stands 0.216 ± 0.0268 E-score; under ATCTCGGG, 0.272 ± 0.0234 E-score.
Then CCCGTATC, with 0.469 ± 0.0109 E-score; and CGCTGATA, with 0.325 ± 0.0672 E-score; and CTCCGATA, with 0.314 ± 0.00415 E-score.
As for CGCGATAG, the binding signal turned out to be 0.199 ± 0.0163 E-score.
On to GTGTCCAA, for which the binding signal was found to be 0.221 ± 0.057 E-score.
Consider ACGATACC, for which the binding signal came out at 0.4766 ± 0.000912 E-score.
In the case of ATAATACG, the binding signal worked out at 0.385 ± 0.0407 E-score.
Then ATGATCCC, with 0.448 ± 0.0106 E-score; and GCGGTGTA, with 0.336 ± 0.0311 E-score; and ACACCTCG, with 0.3009 ± 0.00176 E-score.
Then CAGTTATC, with 0.176 ± 0.0291 E-score; and CCGTATCG, with 0.457 ± 0.0169 E-score.
AGATCATC: the binding signal worked out at 0.344 ± 0.0462 E-score.
For ATATATCC, the binding signal worked out at 0.438 ± 0.0246 E-score.
On to CAGGATAC, for which the binding signal was determined as 0.365 ± 0.0177 E-score.
CGGTTATC: the binding signal was 0.309 ± 0.0176 E-score.
Take AATCCGAG: the binding signal worked out at 0.237 ± 0.07 E-score.
Then GATATTCC, with 0.376 ± 0.0303 E-score; and AATGATAC, with 0.467 ± 0.0253 E-score; and GGCATATA, with 0.29 ± 0.00948 E-score.
On to CCTATACC, for which the binding signal is 0.311 ± 0.00556 E-score.
As to ATATATGA, the binding signal came out at 0.233 ± 0.0893 E-score.
Consider AGATACTG, for which the binding signal was found to be 0.34203 ± 0.000156 E-score.
Turning to TGATATAA, the binding signal stood at 0.297 ± 0.032 E-score.
For the sequence ATTAATCC, the binding signal is 0.316 ± 0.089 E-score.
On to GATCCATA, for which the binding signal was found to be 0.357 ± 0.0223 E-score.
Then ATATCCCC, with 0.457 ± 0.00651 E-score.
In the case of ACACCCAT, the binding signal was found to be 0.271 ± 0.0323 E-score.
In the case of AACACCTG, the binding signal worked out at 0.267 ± 0.00339 E-score.
With CTATGAGA, the binding signal is 0.177 ± 0.0191 E-score.
For the sequence GATCAAGA, the binding signal was found to be 0.191 ± 0.0318 E-score.
With CTTATCCA, the binding signal came to 0.186 ± 0.0114 E-score.
Then AGAGGTAT, with 0.399 ± 0.0394 E-score; and CGTAATCC, with 0.276 ± 0.00776 E-score.
Consider AGTTAATC, for which the binding signal was found to be 0.182 ± 0.0377 E-score.
Turning to TCGTATAA, the binding signal was determined as 0.194 ± 0.0979 E-score.
As to ATCTCCCG, the binding signal was determined as 0.222 ± 0.0116 E-score.
